Bioassay records deposited in PubChem by National Center for Advancing Translational Sciences (NCATS).
Rab9 prom act = activates the Rab9 promoter; Potency, µM (highest dose often 9.22 µM), inactives show top-dose activation, negative = inhibition, hits mostly activators; 320,000 tested, 2.8% active; AID 485297; Huh7 Rab9 promoter-luciferase reporter, luminescence, 24 h; note: % of control where 0% means no effect; nearly all actives have a fitted effect of over 60% in size
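Huh7 cells stably carrying Rab9 promoter–luciferase reporter, plated 1500 cells/well, compound added after 2 h and incubated 24 h at 37 °C; luciferase luminescence then read after 10 min with detection reagent.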
FLuc counter = counter-screen for miR-21 project: firefly luciferase inhibitors or activators | P08659 | purified FLuc, Km substrates, luminescence inhibition | Potency, µM (series often up to 57.5 µM), for inactives: top-dose activity change, negative = inhibition, usual class: inhibitors | 360,000 tested, 6.9% active;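 note: plate controls were vehicle for no effect and reference inhibitor for full effect; nearly all actives have a fitted effect of over 55% in size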
Target sequence (P08659 whole entry, looked up): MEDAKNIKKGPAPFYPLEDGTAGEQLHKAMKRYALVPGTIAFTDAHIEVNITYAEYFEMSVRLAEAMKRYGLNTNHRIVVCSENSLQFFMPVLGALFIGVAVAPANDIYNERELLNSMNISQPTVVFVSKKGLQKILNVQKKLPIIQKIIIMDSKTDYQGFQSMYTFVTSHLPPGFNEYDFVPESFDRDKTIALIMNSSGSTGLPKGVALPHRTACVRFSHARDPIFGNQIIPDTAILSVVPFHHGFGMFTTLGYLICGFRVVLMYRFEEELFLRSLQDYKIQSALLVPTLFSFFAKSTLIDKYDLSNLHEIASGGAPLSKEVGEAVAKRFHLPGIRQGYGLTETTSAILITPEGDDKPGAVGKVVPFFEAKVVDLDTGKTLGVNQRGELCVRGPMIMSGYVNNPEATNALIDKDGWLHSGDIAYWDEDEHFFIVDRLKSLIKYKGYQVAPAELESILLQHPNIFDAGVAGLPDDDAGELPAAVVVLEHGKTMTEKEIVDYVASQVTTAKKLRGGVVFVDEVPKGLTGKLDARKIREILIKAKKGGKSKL
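Purified P. pyralis luciferase (10nM final) with 10uM D-luciferin and 10uM ATP (Km levels) in 50mM Tris acetate pH 7.5, 10mM Mg acetate, 0.01% Tween-20, 0.05% BSA; qHTS 6-point titration, ~60 µM downward; luminescence read.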
ELG1 genotox = genotoxicity induction in ELG1-luciferase HEK293T cells; 330,000 tested, 1.3% active; Potency, µM (top dose mostly 46 µM), without a hit: at the highest dose activity change, positive = activation, usual class: activators; HEK293T ELG1-luciferase reporter, luminescence, 16 h; note: % of control where 0% means no effect; nearly all actives have a fitted effect of over 60% in size
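Luminescence read-out: rising ELG1-luciferase signal, reflecting elevated ELG1 protein under genetic stress, flags genotoxic compounds. Cells were treated for 16 hr at 37 °C before ONE-Glo detection.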
SMN2 splice up = increases expression of the SMN2 splice variant; HEK293 SMN2-luciferase splicing reporter, luminescence, 30-36 h; Potency, µM (highest dose often 46.1 µM), for the others: top-dose activity change, positive = activation, actives largely listed as activators; 210,000 tested, 2.8% active; AID 1458; note: % of control where 0% means no effect; nearly all actives have a fitted effect of over 55% in size
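HEK293 cells carry an SMN2 minigene-luciferase reporter in which exon 7 inclusion puts luciferase in frame. Cells were seeded at 2000 cells/well, attached for 10-12 hours, then exposed to compounds for 30-36 hours at 37C before ONE-Glo luminescence.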
KinaseGlo FLuc = Kinase-Glo luciferase inhibition (counter-screen); 200,000 tested, 0.28% active; Q27757; Potency, µM (titrated, usually from 38.3 µM), for inactives: at the top dose activity change, negative = inhibition, actives largely listed as inhibitors; Kinase-Glo luciferase, ATP luminescence, 8 min; AID 1379; note: % is set by controls: 0 for no effect and ±100 for the full control effect; nearly all actives have a fitted effect of over 60% in size
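Inhibition of Kinase-Glo luciferase light generation was assessed at 10 uM ATP in pH 7.2 imidazole buffer, with luminescence measured after eight minutes at ambient temperature.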
NPC1 promoter act = NPC1 promoter activation; Huh7 NPC1 promoter luciferase reporter, 24 h; Potency, µM (top dose mostly 9.22 µM), for the others: top-dose activation, usual class: activators; 320,000 tested, 2.4% active; note: % of control where 0% means no effect; nearly all actives have a fitted effect of over 60% in size
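Readout is luciferase luminescence, reflecting NPC1 promoter activation in stably transfected Huh7 cells after 24 h compound exposure at 37 °C in reduced-serum medium with 10% FBS.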
* marks the source's active call; other numbers are inactive results; ? = inconclusive; nt = no result shown; [ ] = dose if it differs, or a comment. An excerpt weighted towards active compounds, which were near 7.3% of everything screened. Calls come from the whole dose curve; as a rule, active = well fitted curve in the direction sought with a large enough effect; inconclusive = small, poorly fitted or top-dose-only effect, or another doubt; inactive = no such curve, though single readings can be large; an effect the other way counts as inactive or inconclusive. Potency is the fitted concentration of half-maximal effect.

SMILES	Rab9 prom act	FLuc counter	ELG1 genotox	SMN2 splice up	KinaseGlo FLuc	NPC1 promoter act
O=C(Nc1ccccc1)OCCCc1ccccc1	?	19µM*	-27%	?	-1%	?
c1ccc2c(c1)Cn1nc(Cc3nc4c(s3)CCCC4)nc1-2	?	17µM*	?	?	-6%	6%
CN(C)c1ccc(NC(=O)/C=C/c2c(Cl)cccc2Cl)cc1	25%	8.5µM*	5%	?	-1%	11%
CCc1ccc(NC(=O)c2cc3sc(Cl)cc3n2C)cc1	nt	5.4µM*	nt	13µM*	nt	nt
N#Cc1ccc(CO/N=C/c2ccccc2)cc1	?	24µM*	?	?	-3%	?
O=C(Nc1nc2ccccc2s1)C1CCN(C(=O)c2ccco2)CC1	0%	-7%	-14%	nt	nt	0%
COc1ccc(C2=NOC(CN3C(=O)c4ccccc4S3(=O)=O)C2)cc1 (centres undefined)	0.89µM*	2.1µM*	?	?	-5%	1.3µM*
CCCn1c(C)cs/c1=N\C(=S)Nc1ccccc1	3%	3%	2%	1%	0%	9%
O=S(=O)(O)c1cc(O)c2c(N=Cc3ccccc3O)cc(S(=O)(=O)O)cc2c1	nt	nt	nt	4%[9.22 µM]	2%[7.66 µM]	nt
CCc1ccc(OCC(=O)Nc2ccc3c(c2)OCCO3)cc1	0%	19µM*	15%	nt	nt	3%
Cc1ccc(C2CCN(C(=O)Nc3ccc(Cl)c(Cl)c3)C2)cc1 (centres undefined)	nt	4.8µM*	nt	nt	nt	nt
COc1ccc2oc(-c3ccc(C)c(NC(=O)c4ccc(N5CCOCC5)c([N+](=O)[O-])c4)c3)nc2c1	4%	6µM*	?	4%	-1%	16%
CCCSCCCNC(=O)c1ccc2c(c1)nc1n2CCCCC1	nt	15µM*	nt	nt	nt	nt
COc1ccccc1OCC(=O)Nc1cc(NC(=O)COc2ccccc2OC)cc(C(=O)O)c1	4%	-13%	11%	nt	nt	1%
COc1ccc(S(=O)(=O)NCCc2sc3nc(-c4ccc(C)cc4)nn3c2C)cc1C	nt	-15%	nt	nt	nt	nt
CCc1ccc(NC(=O)CC2C(=O)N(c3cccc(C)c3)C(=O)N2Cc2ccco2)cc1 (centres undefined)	nt	5%	nt	nt	nt	nt
COc1ccc(CCNC(=O)CSc2cn(CCNC(=O)c3ccccc3F)c3ccccc23)cc1OC	nt	-1%	nt	-16%	nt	nt
CCNC(=S)Nc1ccc(OCc2nc3ccccc3s2)cc1	4µM*	12µM*	?	nt	nt	3.5µM*
CCOc1ccc(N=CNc2ccc(OCC)cc2)cc1	-5%	?	-1%	nt	nt	12%
O=C(O)C(S)[C@@H](S)C(=O)O (some centres undefined)	nt	nt	nt	-12%	-5%	nt
COc1ccc(/C=N/NC(=O)c2ccccc2OCc2ccccc2)c(OC)c1	1%	17µM*	-12%	-14%	0%	-2%
N/C(=N\OC(=O)CCC1CCCC1)c1ccncc1	2%[1.84 µM]	13µM*	9%	3%	0%	-4%
CCOc1ccc(N2Cc3ccccc3C2)cc1	3.5µM*	12µM*	23µM*	?	-10%	?
COC(=O)c1ccccc1NC(=O)c1oc2ccc3c(c2c1C)C(=O)CC(C)(C)O3	nt	5.4µM*	nt	nt	nt	nt
C/C(=N\Nc1nc(C(C)(C)C)cs1)c1ccc(O)cc1	?	21µM*	?	nt	nt	?
SMILES	Rab9 prom act	FLuc counter	ELG1 genotox	SMN2 splice up	KinaseGlo FLuc	NPC1 promoter act
COc1ccc(S(=O)(=O)N(CC(=O)Nc2cccc(C(F)(F)F)c2)c2ccc(C)cc2)cc1	nt	-1%	nt	-5%	nt	nt
COc1ccc(OC)c(NC(=O)CSC2=Nc3ccccc3C3=NC(CC(=O)NCc4ccc5c(c4)OCO5)C(=O)N23)c1 (centres undefined)	nt	-10%	nt	nt	nt	nt
Cc1cc(/C=C2\SC(=S)NC2=O)c(C)n1C	-7%	27µM*	11%	11%	-3%	3%
CC(C)(C)c1ccc2c(c1)C(=O)c1ccccc1C2=O	0.56µM*	1.3µM*	?	nt	nt	0.89µM*
CCC(=O)NC(=S)Nc1cccc(NC(=O)CC)c1	-9%	14%	1%	1%	-3%	-3%
CC(=O)c1c(C)nc(-c2ccc(Cl)cc2)nc1N	3.2µM*	6.7µM*	4.1µM*	10µM*	-6%	3.5µM*
O=C(Nc1ccccc1C(F)(F)F)c1cc(-c2ccc3c(c2)OCCO3)on1	nt	0.38µM*	nt	nt	nt	nt
O=S1(=O)CCN(Cc2ccccn2)CC1	-3%	4%	0%	-15%[9.22 µM]	-1%[7.66 µM]	-2%
CC1=NN(c2nc(-c3ccc(C)cc3)cs2)C(=O)C1N=Nc1cccc(C)c1 (centres undefined)	?	?	1%	1%[1.84 µM]	-2%	28%
Cc1cccc(N2CCN(C(=O)COc3cc4oc(=O)cc(C)c4cc3Cl)CC2)c1C	0%	-1%	0%[9.26 µM]	nt	nt	0%
COc1ccc(-n2c(C)cc(C(=O)Cn3nnc4ccccc4c3=O)c2C)cc1	?	12µM*	-2%	-3%	0%	23%
CCn1c(O)c(N=NC(=O)c2cccs2)c2ccccc21	2%	17µM*	-9%	1%	0%	?
O=C(O)Cc1sc(Nc2ccccc2)nc1-c1cccs1	27%	12µM*	?	nt	nt	?
O=C(COC(=O)c1cc(-c2ccccc2)nc2ccccc12)NC1CC1	nt	nt	0%	nt	nt	nt
CCOc1ccc(-c2cc(C(=O)N3CCN(S(=O)(=O)c4cc(Cl)ccc4OC)CC3)[nH]n2)cc1	nt	-19%	nt	nt	nt	nt
COCCn1c(=O)c(-c2ccc(OC)cc2)nc2cnc(Nc3cccc(OC)c3)nc21	nt	nt	nt	3%	-5%	nt
CCOC(=O)c1[nH]c2ccc(OC)cc2c1NC(C)=O	-11%	-7%	-1%	-3%	1%	6%
COC(=O)c1ccc(NC(=O)CCc2c(C)nn(-c3ccc(N4CCOCC4)nn3)c2C)cc1	nt	19µM*	nt	nt	nt	nt
CC(=NC1CCCC1)c1c(C)[nH]n(-c2nc3ccccc3s2)c1=O	?	3.4µM*	?	?	-6%	?
COc1ccc(Br)cc1CNC(=O)Cn1c(=O)c2cccn2c2ccc(F)cc21	nt	-6%	nt	nt	nt	nt
O=C(COc1ccc(F)cc1)N1CCC(c2ccccc2)C1 (centres undefined)	?	19µM*	?	13µM*	-5%	29%
Cc1ccc(NC(=O)c2nc(S(=O)(=O)Cc3ccccc3C)ncc2Cl)cc1C	-16%	11µM*	-17%	nt	nt	-24%
CCN(CC)S(=O)(=O)c1ccc2c(c1)N(CC(=O)N1CCN(c3cccc(C)c3)C(C)C1)C(=O)CO2 (centres undefined)	nt	-2%	nt	nt	nt	nt
Cc1ccc(N=Nc2c(O)ccc3n[nH]nc23)cc1	?	11µM*	?	nt	nt	1.6µM*
